Measured values taken from the supplement of paper PMC12645437, “Orthogonal IMiD-Degron Pairs Induce Selective Protein Degradation in Cells” (ACS Chemical Biology, 2025).
In all, about 8,300 sequences were measured (“log2 fold change of degron read counts, EGFP-low vs EGFP+ sorted cells (limma voom), compound-induced degradation”: median about -1.1, highest 2% from about 3.2 on). This is one part of a sample in which the highest values are shown more often than they occur.

T1: CRBN, Q96SW2
T1 chain: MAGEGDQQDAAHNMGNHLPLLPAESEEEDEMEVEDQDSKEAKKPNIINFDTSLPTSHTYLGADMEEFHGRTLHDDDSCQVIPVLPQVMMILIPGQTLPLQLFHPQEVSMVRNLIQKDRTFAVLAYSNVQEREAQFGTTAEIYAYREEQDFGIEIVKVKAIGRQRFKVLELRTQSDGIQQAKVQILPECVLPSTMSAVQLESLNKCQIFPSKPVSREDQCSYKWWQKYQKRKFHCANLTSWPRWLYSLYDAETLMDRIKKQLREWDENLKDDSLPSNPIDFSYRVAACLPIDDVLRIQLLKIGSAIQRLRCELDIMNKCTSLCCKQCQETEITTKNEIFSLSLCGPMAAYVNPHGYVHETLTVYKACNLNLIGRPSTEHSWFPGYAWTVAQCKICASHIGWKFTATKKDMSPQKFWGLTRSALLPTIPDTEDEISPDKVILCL


Molecular target: T1, CRBN, Q96SW2
Assay: log2 fold change of degron read counts, EGFP-low vs EGFP+ sorted cells (limma voom), compound-induced degradation; higher = more compound-induced degradation of the degron-EGFP fusion; degrons are variants of IKZF1/3 zinc finger 2; compound dose not given here
Conditions: Jurkat, 18 h
Method: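 Pooled library of 8380 IKZF3 ZF2 degron mutants (positions 146-167 varied within the IKZF3 130-189 degron; only the varied core is printed, flanks not printed) fused to EGFP with IRES-mCherry, lentivirally expressed in Jurkat cells. mCherry+ cells were treated with one IMiD compound for 18 h (dose not stated) and FACS-sorted into EGFP-low and EGFP+ populations. Degron sequences were counted by NGS, and log2FC (EGFP-low vs EGFP+) was estimated by limma voom over 3 biological replicates.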

[1] = compound: compound 19 (5-tert-butyl-thalidomide)
[2] = compound: compound 22 (5-morpholino-thalidomide)
[3] = compound: compound 33 (diphenyl IMiD analogue)
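Note: pooled lentiviral library of zinc finger degron-EGFP fusions in mCherry-positive Jurkat cells, FACS-sorted after compound exposure, with degron abundance counted by next-generation sequencing.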

| Sequence | log2 fold change of degron read counts [1] | log2 fold change of degron read counts [2] | log2 fold change of degron read counts [3] | log2 fold change of degron read counts (compound: thalidomide) |
| --- | --- | --- | --- | --- |
| FTCNQCGHIFTQKGNLLRHIKL [46F_47T_49N_50Q_52G_53H_54I_55F_67L_, Q9UKT9] | -3.22 | -3.78 | -2.72 | -3.39 |
| LFCNQCGFTCTQKGNLLRHIKL [46L_47F_49N_50Q_52G_53F_54T_55C_67L_, Q9UKT9] | -0.962 | -0.778 | -1.34 | -1.55 |
| FACNICGAWFTQKGNLLRHIKL [46F_47A_49N_50I_52G_53A_54W_55F_67L_, Q9UKT9] | -0.878 | -0.37 | -0.973 | -1.22 |
| FECNQCGRSFTQKGNLLRHIKL [46F_47E_49N_50Q_52G_53R_54S_55F_67L_, Q9UKT9] | -2.91 | -4.04 | -3.77 | -2.98 |
| LMCNQCGFPCTQKGNLLRHIKL [46L_47M_49N_50Q_52G_53F_54P_55C_67L_, Q9UKT9] | -2.18 | -2.49 | -1.64 | -1.76 |
| FECEICGHSFTQKGNLLRHIKL [46F_47E_49E_50I_52G_53H_54S_55F_67L_, Q9UKT9] | -3.4 | -3.98 | -3.41 | -3.14 |
| FSCDVCGAVFTQKGNLLRHIKL [46F_47S_49D_50V_52G_53A_54V_55F_67L_, Q9UKT9] | -0.211 | -0.318 | 1.04 | -0.804 |
| FSCPICGRVFTQKGNLLRHIKL [46F_47S_49P_50I_52G_53R_54V_55F_67L_, Q9UKT9] | -0.277 | -0.0789 | 1.53 | 0.556 |
| FMCEICGHFFTQKGNLLRHIKL [46F_47M_49E_50I_52G_53H_54F_55F_67L_, Q9UKT9] | -3.03 | -3.09 | -2.32 | -3.02 |
| FLCEICGALFTQKGNLLRHIKL [46F_47L_49E_50I_52G_53A_54L_55F_67L_, Q9UKT9] | -0.92 | -1.27 | 0.77 | 1.46 |
| FYCEICGALFTQKGNLLRHIKL [46F_47Y_49E_50I_52G_53A_54L_55F_67L_, Q9UKT9] | 3.29 | 3.38 | 2.38 | 0.365 |
| FFCEICGALFTQKGNLLRHIKL [46F_47F_49E_50I_52G_53A_54L_55F_67L_, Q9UKT9] | 3.18 | 2.91 | 1.74 | 0.646 |
| FQCEICGALFTQKGNLLRHIKL [46F_47Q_49E_50I_52G_53A_54L_55F_67L_, Q9UKT9] | -1.22 | 1.46 | 1.74 | 3.53 |
| FACEICGALFTQKGNLLRHIKL [46F_47A_49E_50I_52G_53A_54L_55F_67L_, Q9UKT9] | 2.71 | 0.321 | 0.174 | -0.494 |
| FDCEICGALFTQKGNLLRHIKL [46F_47D_49E_50I_52G_53A_54L_55F_67L_, Q9UKT9] | -0.733 | -1.67 | 0.189 | -0.124 |
| FGCEQCGAKFTQKGNLLRHIKL [46F_47G_49E_50Q_52G_53A_54K_55F_67L_, Q9UKT9] | 0.32 | -2.26 | -2.15 | -0.779 |
| FLCPVCGAEFTQKGNLLRHIKL [46F_47L_49P_50V_52G_53A_54E_55F_67L_, Q9UKT9] | -0.14 | -1.09 | 1.21 | 1.24 |
| FCCPQCGANFTQKGNLLRHIKL [46F_47C_49P_50Q_52G_53A_54N_55F_67L_, Q9UKT9] | -0.811 | -1.28 | 0.128 | -0.853 |
